# Source: PubChem
# TDP-43 rescue = inhibitors of TDP-43 toxicity in yeast. 0.45% of 45,000 active. yeast TDP-43 toxicity rescue, BacTiter-Glo growth, 24 h. AID 1347073. Potency, µM (highest dose often 46.1 µM), hits mostly activators; active = well fitted activation curve with a large enough effect; note: 0% is about no effect; nearly all actives have a fitted effect of over 55% in size
#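 TDP-43-expressing yeast, pregrown in raffinose, seeded at OD600 0.02 in galactose medium with compound for 24 hr at 30 deg C. Growth read by BacTiter-Glo luminescence, so rescue of toxicity appears as activation.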
# * hit, by the source's call; i = inactive. The sample as a whole holds a higher share of hits than the screen did. Potency is the fitted concentration of half-maximal effect.
SMILES,TDP-43 rescue
COc1ccc(C(C)(NC(C)=O)c2nc(-c3ccncc3)cs2)cc1 (stereo not drawn),i
COc1ccc(Cl)cc1C(=O)OCC(=O)NC1CCCC(C)C1C (stereo not drawn),17.8µM*
Cc1ccc(OC(C)C(=O)Nc2ccc(Cl)cn2)c([N+](=O)[O-])n1 (stereo not drawn),i
CCCSc1ncc(Cl)c(C(=O)Nc2scc(-c3ccc(C)cc3)c2C(=O)OCC)n1,i
CCc1ccc(OC2(C)CCN(Cc3ccc4c(c3)OCCO4)C2)cc1 (stereo not drawn),i
CN(C)C(=O)c1ccc2c(c1[N+](=O)[O-])C(=O)c1ccccc1C2=O,10µM*
COc1ccccc1C1CC(c2cccs2)=NN1C(=O)CCC(=O)O (stereo not drawn),i
Cn1c(NCc2cccc(Cl)c2)nc2ccccc21,i
CN(CC1COc2ccccc2O1)C(=O)CSc1nncs1 (stereo not drawn),i
CC(=O)Nc1ccc(NC(=O)c2ccc(-c3ccnn3C)c3ccoc23)cc1,i
CCOC(=O)C1CCN(C(=O)CNC(=O)c2nn(-c3ccc(OC)c(OC)c3)c(=O)c3ccccc23)CC1,i
Cc1ccc(S(=O)(=O)N[C@H](C(=O)OCC(=O)NC(=O)c2cccn2C)C(C)C)cc1,i
CCOc1ccccc1CNC(=O)C1CCN(c2nnc(-n3c(C)ccc3C)s2)CC1,i
COc1ccc(NC(=O)c2ccc(NC(=O)C3COc4ccccc4O3)cc2)c(OC)c1 (stereo not drawn),i
COc1cc(SC)ccc1C(=O)Nc1ccc2c(c1)CCC2,i
Cc1ccc(CSc2nnc(-c3ccco3)o2)cc1,12.6µM*
OCCN1CCN(c2ncnc3c2ncn3[C@H]2CN(Cc3ccc4c(c3)OCO4)C[C@@H](CO)O2)CC1,i
Cc1nc(NC(=O)c2ccco2)sc1C(=O)O,i
CNc1cncc(-c2ccccc2CO)n1,i
CC(=O)NC(C)(c1ccccc1)c1nc(-c2ccc(N(C)C)cc2)cs1 (stereo not drawn),i
CCOc1ccc(C(=O)Nc2cccc(NC(=O)c3ccco3)c2)cc1Cl,i
Cc1ccc(OCC(=O)O/N=C(\N)c2cccc([N+](=O)[O-])c2)cc1C,i
Cc1cccc(C2c3[nH]c4ccccc4c3CCN2C(=O)Cc2n[nH]c(C)n2)n1 (stereo not drawn),i
CN(C)c1nc(Oc2ccc(/C=N/O)cc2)nc(N(C)C)n1,11.2µM*
Cc1cccc(NC(=O)Nc2nnc([C@@H]3C[C@H](O)[C@@H](CO)O3)s2)c1,i
SMILES,TDP-43 rescue
Cc1cccc(OCCC(=O)Nc2ccc(F)c(Cl)c2)c1,12.6µM*
Cc1cc(C)cc(Cn2c3ccc(NC(=O)NCCc4cccs4)cc3c(=O)n2C)c1,i
COc1ccc(NC(=O)CCS(=O)(=O)c2ccc3c(c2)n(C)c(=O)c(=O)n3C)cc1Cl,i
CC(C1CC2CCC1C2)n1c(-c2cccs2)n[nH]c1=S (stereo not drawn),14.1µM*
CCc1ccc2c(c1)NC(=O)C2(C)Cc1ccc(Cl)cc1 (stereo not drawn),i
O=C(Cc1ccccc1F)NCC(=O)Nc1ccccc1Br,i
Fc1cccc(-n2ncc3c2ncn2nc(Cc4ccccc4)nc32)c1,i
CCCS(=O)(=O)NC(=O)C1(C)CCN(C(=O)c2cccnc2Oc2ccccc2)C1 (stereo not drawn),i
CC(=O)Nc1ccc(OCCOc2ccccc2C(C)=O)cc1,i
CCCOc1ccc(CNC(=O)C2CCN(C(=O)c3sccc3-n3cccc3)CC2)cc1,i
CSc1ccc(NC(=O)C2(C)CCN2C(=O)c2cc(C)n(C)n2)cc1 (stereo not drawn),i
NC(=O)c1ccc2c(c1)OCCO2,i
S=c1[nH]cnc2scc(-c3ccc(Br)cc3)c12,i
COc1ccc(C(O)c2nc(-c3cccc(NC(C)=O)c3)cs2)cc1 (stereo not drawn),i
C=C(C)CSc1nc2sc3c(c2c(=O)n1Cc1ccccc1)CC(C)(CC)OC3 (stereo not drawn),i
CC(=O)c1cccc(-c2ccnc3c2CC(C(=O)Nc2cccc(OC(F)(F)F)c2)O3)c1 (stereo not drawn),22.4µM*
Nc1c(C(=O)Nc2ccc(OC(F)(F)F)cc2)sc2nc(-c3ccncc3)ccc12,i
COc1ccc(CNc2ncnc3c2[nH]c2cc(OC)c(OC)cc23)cc1,i
CC1(C(=O)NC2CCCCC2)Cc2ccccc2C(=O)N1Cc1ccc(Cl)cc1 (stereo not drawn),i
COC(=O)c1cc2sc(C)cc2n1Cc1ccc(Br)cc1F,i
Cc1cccc(N2CCN(C(=O)NC(C)c3ccc(F)c(F)c3)CC2)c1C (stereo not drawn),i
CCCN(CC1CC1)C(=S)Nc1ccccc1F,i
Cc1ccc(/C=C/C(=O)OCn2nnc3ccccc3c2=O)o1,14.1µM*
CC(=O)c1ccc(NC(=O)[C@@H]2CCCN2C(=O)OC(C)(C)C)cc1,i
CCOC(=O)C1(C)CCCCCN1C(=O)c1ccccc1F (stereo not drawn),i
SMILES,TDP-43 rescue
CCCSc1ncc(Cl)c(C(=O)Nc2sc3c(c2C(=O)NCC)CCCC3)n1,i
COc1ccc(-n2nc(C(=O)NCC(=O)N3CCC(C)CC3)c3ccccc3c2=O)cc1Cl,17.8µM*
N#Cc1cccc(NC(=O)c2cc(C3CCCCN3S(=O)(=O)c3cccc4cccnc34)on2)c1 (stereo not drawn),i
C=CCSc1nc(C)cc2c1C(=O)OC2,10µM*
Cc1ccc(NC(=S)N2CCN(C(=O)c3ccccc3)CC2)c(C)c1,i
COC(=O)c1cc(Sc2cccc(Cl)c2Cl)ccn1,12.6µM*
O=[N+]([O-])c1ccc(Oc2ccc(/C=N/O)cc2)nc1,i
CCCNC(=O)C1(C)CCN(CCC(=O)c2ccc(Br)cc2)C1 (stereo not drawn),i
COc1ccc2c(c1)[nH]c1c(Cl)ncnc12,14.1µM*
N#Cc1ccccc1Cn1c(=O)n(CCCC(=O)NCc2ccc3c(c2)OCO3)c(=O)c2sccc21,i
CNc1cncc(-c2ccccc2NC(C)=O)n1,i
CCCOc1ccc(F)cc1-c1cc(C(=O)NCCOC)[nH]n1,i
Cc1onc(-c2ccccc2)c1C(=O)N1CCN(S(=O)(=O)c2ccccc2Br)CC1,i
Cc1ccc(Cl)cc1NC(=O)Cn1c(=O)n(CCC(=O)NCc2ccc3c(c2)OCO3)c(=O)c2sccc21,i
Cc1cc2c(c(N3CCOCC3)n1)C(=O)OC2,i
CN(C)CCNC(=O)C1Cc2c(-c3ccccc3Oc3ccccc3)ccnc2O1 (stereo not drawn),i
COCCNC(=S)N/N=C(\C)c1ccc(OC)cc1,i
CCc1nn(CC(=O)N2CCCCC2)c(=O)c2cc3sc(C)cc3n12,i
C/C(=N\Nc1ccc(Cl)c(C(=O)O)c1)c1cccc2ccccc12,i
COc1ccc(Cl)cc1N1C(=O)/C(=C/c2sccc2C)N=C1SCC(=O)NC1CC1,i
O=C(COC(=O)c1ccccc1Br)NC1CCCC1,i
[O-][n+]1cccc2c(Br)cc(Br)c(O)c21,7.94µM*
O=C(Nc1nc2ccc3ccccc3c2s1)c1ccc(N2CCCCC2)c([N+](=O)[O-])c1,i
Cc1ccc(NC(=S)c2nc3ccccc3[nH]2)c(C)c1,10µM*
CCOC(=O)CN1C(=O)c2cccnc2Oc2ccccc21,i
O=S(=O)(NCCc1csc(-c2ccccc2)n1)c1ccc2c(c1)OCCO2,17.8µM*
Cc1ccc(C(=O)N2CCN(S(=O)(=O)c3cc(Br)ccc3Br)CC2)o1,14.1µM*
C(=N\n1cnnc1)/c1ccc(-c2ccccc2)cc1,11.2µM*
